# Hits are enriched below; roughly 8.7% of the tested compounds scored in any of these assays.
# Cav3 T inh: inhibitors of human Cav3.2 T-type calcium channel; O95180; Cav3.2-expressing cells, Fluo-4 calcium fluorescence FDSS; stronger effect = lower value; B-score at 10 µM; hit rate 4% among 100,000; AID 449739;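 active = single-dose well whose peak fluorescence ratio is a statistical outlier from its plate by either plate-standardised score or position-corrected B-score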
# Target sequence (O95180 whole entry, looked up): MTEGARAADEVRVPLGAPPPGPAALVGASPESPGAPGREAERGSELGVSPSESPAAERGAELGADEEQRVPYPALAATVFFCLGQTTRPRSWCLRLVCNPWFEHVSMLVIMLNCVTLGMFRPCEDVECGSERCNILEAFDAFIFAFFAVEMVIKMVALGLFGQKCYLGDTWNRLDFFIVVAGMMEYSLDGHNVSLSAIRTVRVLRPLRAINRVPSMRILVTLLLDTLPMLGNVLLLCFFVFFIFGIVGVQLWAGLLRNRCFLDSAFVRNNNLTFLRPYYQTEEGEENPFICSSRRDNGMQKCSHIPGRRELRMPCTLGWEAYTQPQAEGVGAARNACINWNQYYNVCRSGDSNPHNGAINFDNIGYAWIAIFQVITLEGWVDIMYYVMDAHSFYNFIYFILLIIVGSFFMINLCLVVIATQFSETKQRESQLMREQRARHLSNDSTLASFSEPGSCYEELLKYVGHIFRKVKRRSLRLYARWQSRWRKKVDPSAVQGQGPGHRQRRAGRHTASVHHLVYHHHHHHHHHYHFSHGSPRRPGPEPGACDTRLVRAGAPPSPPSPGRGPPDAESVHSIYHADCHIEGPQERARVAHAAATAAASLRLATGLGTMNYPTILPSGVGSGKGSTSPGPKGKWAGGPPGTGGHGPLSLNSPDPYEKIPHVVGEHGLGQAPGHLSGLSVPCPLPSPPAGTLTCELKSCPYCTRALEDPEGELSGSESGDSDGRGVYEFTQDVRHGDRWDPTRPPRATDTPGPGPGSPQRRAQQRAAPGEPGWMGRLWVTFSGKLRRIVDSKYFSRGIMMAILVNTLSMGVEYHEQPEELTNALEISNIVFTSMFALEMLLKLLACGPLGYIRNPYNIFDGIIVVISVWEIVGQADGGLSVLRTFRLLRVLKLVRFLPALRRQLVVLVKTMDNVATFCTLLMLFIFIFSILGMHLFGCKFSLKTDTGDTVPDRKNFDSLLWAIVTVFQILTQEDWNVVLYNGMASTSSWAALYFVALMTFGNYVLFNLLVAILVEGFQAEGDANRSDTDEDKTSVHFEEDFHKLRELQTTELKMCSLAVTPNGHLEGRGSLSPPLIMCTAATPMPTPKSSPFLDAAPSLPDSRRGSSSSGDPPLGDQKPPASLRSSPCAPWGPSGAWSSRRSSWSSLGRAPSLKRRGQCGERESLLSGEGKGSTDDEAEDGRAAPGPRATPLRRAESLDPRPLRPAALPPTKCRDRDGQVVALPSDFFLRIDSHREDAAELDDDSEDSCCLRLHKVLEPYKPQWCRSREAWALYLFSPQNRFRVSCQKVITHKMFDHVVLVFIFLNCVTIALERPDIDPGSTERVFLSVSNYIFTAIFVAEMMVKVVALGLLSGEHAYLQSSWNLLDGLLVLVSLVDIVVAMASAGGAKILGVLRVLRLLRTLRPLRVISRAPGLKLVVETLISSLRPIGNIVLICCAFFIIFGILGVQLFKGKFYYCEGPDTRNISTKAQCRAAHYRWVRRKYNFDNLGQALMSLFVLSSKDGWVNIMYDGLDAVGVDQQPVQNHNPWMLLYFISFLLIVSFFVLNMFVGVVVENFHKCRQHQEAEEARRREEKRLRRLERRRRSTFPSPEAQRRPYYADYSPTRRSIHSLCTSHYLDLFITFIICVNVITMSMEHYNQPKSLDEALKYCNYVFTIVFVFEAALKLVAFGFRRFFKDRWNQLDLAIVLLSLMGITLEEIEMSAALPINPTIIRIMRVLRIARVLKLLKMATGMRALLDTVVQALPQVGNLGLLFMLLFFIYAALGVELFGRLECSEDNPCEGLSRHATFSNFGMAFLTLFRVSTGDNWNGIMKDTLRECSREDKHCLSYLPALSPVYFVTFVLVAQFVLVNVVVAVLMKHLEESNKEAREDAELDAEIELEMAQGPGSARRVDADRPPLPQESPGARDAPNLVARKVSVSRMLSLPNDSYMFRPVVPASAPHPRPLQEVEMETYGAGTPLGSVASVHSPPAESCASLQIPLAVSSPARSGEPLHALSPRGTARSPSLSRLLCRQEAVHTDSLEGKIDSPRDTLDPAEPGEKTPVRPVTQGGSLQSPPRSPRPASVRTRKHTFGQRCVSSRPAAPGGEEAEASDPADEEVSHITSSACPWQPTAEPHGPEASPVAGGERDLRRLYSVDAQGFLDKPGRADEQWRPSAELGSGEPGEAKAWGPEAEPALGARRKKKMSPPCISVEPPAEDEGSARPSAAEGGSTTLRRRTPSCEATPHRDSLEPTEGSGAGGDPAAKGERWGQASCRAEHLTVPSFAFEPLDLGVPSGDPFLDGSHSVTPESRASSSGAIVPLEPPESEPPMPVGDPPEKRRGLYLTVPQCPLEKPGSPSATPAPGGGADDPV
# TNAP act mid DEA: activates human TNAP at intermediate phosphate acceptor concentration | P05186 | purified TNAP, CDP-star luminescence, 100 mM DEA, 30 min; stronger effect = higher value; scale: 0 levamisole-inhibited, 1 vehicle-only enzyme | activation factor at 20 µM | 64,000 tested, under 10 active | AID 813;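 active = activation factor of at least 2 at 20 µM, relative to controls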
# PostGolgi ctrl: growth of the yeast control strain, post-Golgi counter-screen; efflux-deficient yeast background strain, growth absorbance A615, 16 h; AID 738; hit rate 5% among 98,000; inhibition, % at 10 µM
# Smad3 inh: blocks human Smad3 binding to FoxH1 peptide; P84022; TR-FRET Smad3/Dy647-FoxH1 peptide binding, europium anti-His; inhibition, % at 25 µM; hit rate 0.29% among 88,000; AID 630;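 active = compounds that reduce the energy-transfer binding signal between the protein and its labelled peptide by more than half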;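 note: 0% = Smad3 plus labelled peptide maximal FRET and 100% = peptide-only background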
# PostGolgi yeast: growth inhibition of a yeast mutant, post-Golgi transport screen | post-Golgi transport phenotypic cell assay | inhibition, % at 10 µM | hit rate 0.9% among 98,000 | AID 739;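 note: yeast cells grown in 1536-well plates; yeast grown about 18 h at 30C before absorbance read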
# hDAT+cocaine: human DAT dopamine uptake with cocaine, either direction; B-score at 10 µM; Q01959; hit rate 1.3% among 110,000; LLC-PK1 hDAT cells, [14C]-dopamine uptake with cocaine IC80; actives deviate in either direction;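 active = Z score or B-score, a plate-position-corrected score, falls beyond the plate's 99.7% confidence bounds, in either direction; inactive = both scores lie inside the 99.7% bounds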;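 note: scored against the spread of the other compound wells on the same plate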
# Numbers without * were called inactive; / = no result shown. Cut-off read from the data, not from the text of the source, unless noted: active = inhibition above about 30%; inactive = the rest.
SMILES,Cav3 T inh,TNAP act mid DEA,PostGolgi ctrl,Smad3 inh,PostGolgi yeast,hDAT+cocaine
Cc1ccc(C(=O)N2CCN(c3ccc(Cl)cc3)CC2)cc1,0.014,0.9,20,-3,5,1.2
Clc1ccc(-c2n[nH]c3c2CCC3)cc1Cl,-0.93,/,69*,0,101*,0.63
CCCCCCCCN1[C@@H](CC(=O)OCC)c2cc(C(F)(F)F)ccc2S1(=O)=O,-4.2*,/,/,/,/,0.79
Cc1ccnc(NC(=O)Nc2cccc(F)c2)c1,/,0.9,12,8,12,0.15
Cn1c(C(C#N)C(=O)c2sc3ccccc3c2Cl)nc2ccccc21 (stereo not given),-0.8,0.9,79*,-12,4,0.096
O=C(CSc1nc2ccccc2s1)c1sc2sc3ccccc3[n+]2c1O,/,/,/,96*,/,/
CC1CCN(C(=O)COC(=O)[C@H](C)NS(=O)(=O)/C=C/c2ccccc2)CC1,-5.9*,/,6,14,2,-0.39
CC(Oc1ccc(Cl)cc1Cl)C(=O)Nc1ccc(S(=O)(=O)Nc2cnc3ccccc3n2)cc1 (stereo not given),-2.3,/,49*,/,57*,0.094
O=C(Nc1nc(-c2cccs2)cs1)c1cccc(S(=O)(=O)N2CCCCCC2)c1,-2.9,0.9,8,4,-5,-0.93
O=c1[nH]c2ccc(S(=O)(=O)N3CCN(c4ccccc4F)CC3)cc2s1,1.9,0.9,31*,3,-5,-0.44
Cc1sc(=NC(=O)c2ccco2)n(C)c1-c1ccc(F)cc1,0.97,/,10,/,0,-0.035
Cn1cccc1Cc1nnc(SCC(=O)Nc2cccc(F)c2)n1-c1ccc(F)cc1,-7.3*,1,14,4,-2,-0.72
CCOc1ccc(NC(=O)c2cccc(OC(=S)N3CCC(C)CC3)c2)cc1,-4.3*,/,15,/,1,/
COc1ccc(-c2cnc(SCC(=O)Nc3cc(C)on3)n2Cc2ccco2)cc1,-4.5*,1,17,-8,0,-1.2
CCC(C)C(=O)N1CCCC(c2nc(-c3cccs3)no2)C1 (stereo not given),0.78,/,-5,7,-3,-0.42
Cc1oc(-c2ccccc2)cc1C(=O)Nc1cccc2ccccc12,-5*,/,30*,7,-8,0.72
Cc1nc2sc(C(c3ccc(Br)cc3)N3CC(C)OC(C)C3)c(O)n2n1 (stereo not given),0.21,0.9,3,8,0,2.6*
O=C(Cc1ccccc1)Nc1ccc(NC(=O)C2CC2)nc1,0.9,0.9,39*,-1,-12,-1.5
COC(=O)C1=C[C@@H](C(=O)OC)[C@@H]2C3=C(C(=O)[C@]2(CC(C)C)NC(=O)c2ccccc2)[C@H](C)n2c(=O)n(-c4ccccc4)c(=O)n2[C@@H]3C1,-0.25,/,/,/,/,-2.5*
COc1ccccc1CNC(=O)COC(=O)c1cnccn1,0.038,0.9,-7,6,-1,0.39
CCCOC(=O)c1ccc(-c2c(C)noc2-c2ccc(OC)cc2O)o1,-4.4*,0.8,29,8,4,2.8*
CCN(CC)CCP(=O)(c1ccccc1)c1ccccc1,-4*,/,-10,14,5,0.043
CCCC(=O)c1ccc(-c2ccccc2)cc1,/,/,-2,/,5,-0.7
CCC(CC)C(=O)N(c1ccc(F)cc1)C1C=CS(=O)(=O)C1 (stereo not given),1,0.9,6,12,3,-0.46
Cc1ccc(-c2noc(CN(C(=O)C34CC5CC(CC(C5)C3)C4)C(C)C)n2)cc1,1.1,0.9,10,-9,5,-0.052
SMILES,Cav3 T inh,TNAP act mid DEA,PostGolgi ctrl,Smad3 inh,PostGolgi yeast,hDAT+cocaine
O=C1Nc2cc(Cl)c(Cl)cc2N(O)N1c1cccc(Cl)c1,-0.5,/,2,1,-1,1.3
CCOC(=O)c1ccc(NC(=S)Nc2ccccc2N)cc1,0.81,/,/,/,/,1.3
O=C(NCCCN1CCCCCC1)c1ccc(CS(=O)(=O)Cc2ccccc2F)o1,-0.55,1,12,69*,-2,-0.6
C=CCn1c(SCc2c(C)noc2C)nc2sc3c(c2c1=O)CCCCC3,-4.3*,0.9,10,7,-3,1.9
Fc1ccc(Cn2c(-c3cscn3)nc3ccccc32)c(Cl)c1,-0.0091,/,34*,8,3,-0.14
COc1ccc(C(=O)COC(=O)C(CCCCN2C(=O)C3C4C=CC(C4)C3C2=O)N2C(=O)C3C4C=CC(C4)C3C2=O)cc1 (stereo not given),-3.7*,/,/,6,/,0.027
CCOC(=O)Nc1oc2ccccc2c(=O)c1C,0.18,/,/,-2,/,0.75
COc1ccc2nc3c(cc2c1)c(NC(=O)c1cccs1)nn3CC(C)C,/,1,37*,-3,10,/
O=C(O)C(Cc1ccccc1)N1Cc2ccccc2C1=O (stereo not given),0.32,/,-4,20,0,0.52
CCOC(=O)CC1(CC(=O)OCC)NC(=O)c2c(C)sc(C(=O)OCC)c2N1,0.7,0.9,12,9,0,0.92
O=c1cc(NCc2ccccc2)nc2n1CCCS2,/,0.9,/,/,/,/
COC(=O)c1nnn(-c2nonc2N)c1CN1CCc2ccccc21,-0.18,1,13,13,-7,-0.61
CCNC(=S)NNC(=O)c1cccnc1,2,/,/,-10,/,-0.43
CCC(=O)Nc1ccc(NC(=O)C23CC4CC(CC(C4)C2)C3)cn1,0.47,0.9,4,/,1,0.17
CCC(CC)NC(=O)c1cc2c(C)nn(Cc3ccccc3Cl)c2s1,0.063,/,38*,/,0,-0.71
CCOC(=O)c1c(C)nc2sc(C(=O)Nc3ccc(OC)cc3)c(N)c2c1-c1ccc(OC)cc1,-4.8*,/,15,/,-4,-0.67
COCCn1nnnc1SCC(=O)N1CCCCC1,0.08,1,30*,-12,1,-0.49
CC(=O)NC1C(=O)SC1(C)C (stereo not given),0.02,1,13,12,4,-0.64
Cc1cccnc1NC(=O)Nc1cccc2ccccc12,-0.37,/,8,/,3,0.94
COc1ccccc1Nc1nc2ccccc2[nH]1,0.57,0.9,-3,2,18,0.4
COc1cccc(OCCc2c(C)n[nH]c2C)c1,-0.14,/,0,/,21,1.4
CC(C)n1c2ccccc2c2nc3ccccc3nc21,-0.24,0.8,46*,3,1,-0.029
CCN1CCN(C(=O)c2ccc(COc3ccc(Cl)cc3)o2)CC1,1.1,/,-7,6,6,1.2
